According to PubChem BioAssay AID1159580 (chemical genetic matrix, 2015):
Screen size: about 5,500 compounds; about 2,000 (36%) were called active. Another 18% or so got no clear call; they are omitted. Rule as the data show it: active = normalized growth mostly below about 0.91 (no sharp cut-off); inconclusive = no clear call, values can overlap the other calls; inactive = mostly above about 0.92. This is one part of the list.

Assay: chemical genetic growth profiling, strain panel (AID 1159580);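 also: tested at 20 µM; growth read once vehicle control cultures reached saturation at 30 °C; 1 = growth at the plate median or of vehicle wells; lower values mean less growth of the strain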
Details: growth OD

Measured: normalized growth

COc1ccc(C(Cl)=C(c2ccc(OC)cc2)c2ccc(OC)cc2)cc1
inactive: S. cerevisiae deletion strains, locus YKL009W, strain mrt4, active compounds read low 1.02 | S. cerevisiae deletion strains, locus YKL068W, active compounds read low 1.02 | S. cerevisiae deletion strains, locus YKL085W, strain MDH1 (second series), active compounds read low 0.98 | S. cerevisiae deletion strains, locus YKL085W, strain MDH1, active compounds read low 0.98 | S. cerevisiae deletion strains, locus YKL160W, strain elf1, active compounds read low 0.993 | S. cerevisiae deletion strains, locus YKL190W, strain CNB1, active compounds read low 1.01 | S. cerevisiae deletion strains, locus YKR001C, strain vps1, active compounds read low 1.01 | S. cerevisiae deletion strains, locus YKR026C, strain gcn3, active compounds read low 1.01 | S. cerevisiae deletion strains, locus YKR091W, strain srl3, active compounds read low 1.04 | S. cerevisiae deletion strains, locus YLL001W, strain dnm1, active compounds read low 1.01 | S. cerevisiae deletion strains, locus YLL026W, active compounds read low 1 | S. cerevisiae deletion strains, locus YLL041C, strain sdh2, active compounds read low 1.02 | S. cerevisiae deletion strains, locus YLR027C, strain aat2, active compounds read low 1.04 | S. cerevisiae deletion strains, locus YLR039C, strain RIC1, active compounds read low 1.01 | S. cerevisiae deletion strains, locus YLR058C, strain SHM2, active compounds read low 1.02 | S. cerevisiae deletion strains, locus YLR102C, strain apc9, active compounds read low 1.02 | S. cerevisiae deletion strains, locus YLR113W, strain HOG1, active compounds read low 0.97 | S. cerevisiae deletion strains, locus YLR221C, strain rsa3, active compounds read low 0.995 | S. cerevisiae deletion strains, locus YLR258W, strain gsy2, active compounds read low 1.02 | S. cerevisiae deletion strains, locus YLR262C, strain YPT6 (second series), active compounds read low 1.07 | S. cerevisiae deletion strains, locus YLR262C, strain YPT6, active compounds read low 1.02 | S. cerevisiae deletion strains, locus YLR268W, strain sec22, active compounds read low 1.01 | S. cerevisiae deletion strains, locus YLR320W, strain mms22, active compounds read low 1.01 | S. cerevisiae deletion strains, locus YLR330W, strain CHS5, active compounds read low 1.01 | S. cerevisiae deletion strains, locus YLR342W, strain FKS1 (second series), active compounds read low 0.988 | S. cerevisiae deletion strains, locus YLR342W, strain FKS1, active compounds read low 1.01 | S. cerevisiae deletion strains, locus YLR357W, strain rsc2, active compounds read low 1.04 | S. cerevisiae deletion strains, locus YLR370C, strain arc18, active compounds read low 0.972 | S. cerevisiae deletion strains, locus YLR371W, strain rom2, active compounds read low 1.03 | S. cerevisiae deletion strains, locus YLR384C, strain iki3, active compounds read low 1.01 | S. cerevisiae deletion strains, locus YLR418C, strain cdc73, active compounds read low 1.06 | S. cerevisiae deletion strains, locus YML016C, strain PPZ1, active compounds read low 1.02 | S. cerevisiae deletion strains, locus YML032C, strain rad52, active compounds read low 1 | S. cerevisiae deletion strains, locus YML120C, strain ndi1, active compounds read low 0.982 | S. cerevisiae deletion strains, locus YML124C, strain tub3, active compounds read low 1.03 | S. cerevisiae deletion strains, locus YMR058W, strain fet3, active compounds read low 1.05 | S. cerevisiae deletion strains, locus YMR078C, strain ctf18, active compounds read low 1.03 | S. cerevisiae deletion strains, locus YMR125W, strain sto1, active compounds read low 1.01 | S. cerevisiae deletion strains, locus YMR129W, active compounds read low 0.998 | S. cerevisiae deletion strains, locus YMR205C, strain PFK2, active compounds read low 1.03 | S. cerevisiae deletion strains, locus YMR223W, strain ubp8, active compounds read low 1.02 | S. cerevisiae deletion strains, locus YMR231W, strain pep5, active compounds read low 1.02 | S. cerevisiae deletion strains, locus YMR263W, strain SAP30, active compounds read low 1.04 | S. cerevisiae deletion strains, locus YMR307W, strain GAS1, active compounds read low 1 | S. cerevisiae deletion strains, locus YNL067W, strain RPL9B, active compounds read low 1.03 | S. cerevisiae deletion strains, locus YNL071W, strain lat1, active compounds read low 1.03 | S. cerevisiae deletion strains, locus YNL128W, strain TEP1, active compounds read low 1.03 | S. cerevisiae deletion strains, locus YNL183C, strain NPR1, active compounds read low 0.905 | S. cerevisiae deletion strains, locus YNL209W, strain ssb2, active compounds read low 1 | S. cerevisiae deletion strains, locus YNL233W, strain BNI4, active compounds read low 1.02 | S. cerevisiae deletion strains, locus YNL248C, strain rpa49, active compounds read low 0.962 | S. cerevisiae deletion strains, locus YNL250W, strain rad50, active compounds read low 1.05 | S. cerevisiae deletion strains, locus YNL271C, strain bni1, active compounds read low 1.01 | S. cerevisiae deletion strains, locus YNL298W, strain CLA4, active compounds read low 1.01 | S. cerevisiae deletion strains, locus YNL307C, strain MCK1, active compounds read low 1.02 | S. cerevisiae deletion strains, locus YNL322C, strain KRE1 (second series), active compounds read low 1.03 | S. cerevisiae deletion strains, locus YNR049C, strain mso1, active compounds read low 0.977 | S. cerevisiae deletion strains, locus YNR052C, strain pop2, active compounds read low 1.02 | S. cerevisiae deletion strains, locus YOL006C, strain TOP1, active compounds read low 1.12 | S. cerevisiae deletion strains, locus YOL012C, strain htz1 1.9 | S. cerevisiae deletion strains, locus YOL147C, strain pex11, active compounds read low 1.02 | S. cerevisiae deletion strains, locus YOR001W, strain rrp6, active compounds read low 1.04 | S. cerevisiae deletion strains, locus YOR061W, strain CKA2, active compounds read low 1.01 | S. cerevisiae deletion strains, locus YOR069W, strain VPS5, active compounds read low 1.02 | S. cerevisiae deletion strains, locus YOR070C, strain gyp1, active compounds read low 1.02 | S. cerevisiae deletion strains, locus YOR080W, strain dia2, active compounds read low 0.995 | S. cerevisiae deletion strains, locus YOR083W, strain WHI5, active compounds read low 1.02 | S. cerevisiae deletion strains, locus YOR106W, strain vam3, active compounds read low 1.07 | S. cerevisiae deletion strains, locus YOR136W, strain idh2, active compounds read low 1.01 | S. cerevisiae deletion strains, locus YOR144C, strain elg1, active compounds read low 1.01 | S. cerevisiae deletion strains, locus YOR184W, strain ser1, active compounds read low 1 | S. cerevisiae deletion strains, locus YOR231W, strain MKK1, active compounds read low 0.981 | S. cerevisiae deletion strains, locus YOR265W, strain rbl2, active compounds read low 0.996 | S. cerevisiae deletion strains, locus YOR270C, strain vph1, active compounds read low 1.09 | S. cerevisiae deletion strains, locus YOR290C, strain snf2, active compounds read low 1 | S. cerevisiae deletion strains, locus YOR316C, strain cot1, active compounds read low 1.02 | S. cerevisiae deletion strains, locus YPL051W, strain arl3, active compounds read low 0.99 | S. cerevisiae deletion strains, locus YPL055C, strain LGE1, active compounds read low 1.01 | S. cerevisiae deletion strains, locus YPL078C, strain atp4, active compounds read low 1.04 | S. cerevisiae deletion strains, locus YPL106C, strain sse1, active compounds read low 1.01 | S. cerevisiae deletion strains, locus YPL240C, strain hsp82, active compounds read low 0.989 | S. cerevisiae deletion strains, locus YPL241C, strain CIN2, active compounds read low 1.01 | S. cerevisiae deletion strains, locus YPL256C, strain CLN2, active compounds read low 0.964 | S. cerevisiae deletion strains, locus YPR119W, strain clb2, active compounds read low 1.02 | S. cerevisiae deletion strains, locus YPR141C, strain kar3, active compounds read low 1.02 | S. cerevisiae deletion strains, locus YPR163C, strain tif3, active compounds read low 1.03 | S. cerevisiae deletion strains, locus YPR167C, strain met16, active compounds read low 1.02 | S. cerevisiae deletion strains, strain wtn01, active compounds read low 1.02 | S. cerevisiae strains, strain wild type, active compounds read low 1.02
